Where “and” joins values, the source holds several entries; their conditions need not be identical. Equal values may be shown once. Out of some 5,500 compounds screened, about 2,000 (36%) were called active. Inconclusive results (about 18%) are left out. Cut-off read from the data, not from the text of the source: active = normalized growth mostly below about 0.91 (no sharp cut-off); inconclusive = no clear call, values can overlap the other calls; inactive = mostly above about 0.92. The list shows a part of the results.
Test: chemical genetic growth profiling, strain panel (AID 1159580);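 note: tested at 20 µM; growth read once vehicle control cultures reached saturation at 30 °C; 1 = growth at the plate median or of vehicle wells; lower values mean less growth of the strain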
Conditions: S. cerevisiae deletion strains, growth OD

Measured: normalized growth

C=C[C@@]1(C)CC(=O)[C@@]2(O)[C@](C)(O1)[C@@H](OC(C)=O)[C@@H](O)C1C(C)(C)CC[C@H](O)[C@@]12C (stereo partly specified)
inactive: locus YAL013W, strain DEP1, active compounds read low 0.984 | locus YAL021C, strain ccr4, active compounds read low 0.951 | locus YAL026C, strain drs2, active compounds read low 0.978 | locus YAL030W, strain snc1, active compounds read low 0.973 | locus YBL061C, strain skt5, active compounds read low 0.984 | locus YBR009C, strain hhf1, active compounds read low 1 | locus YBR021W, strain FUR4, active compounds read low 1.01 | locus YBR023C, strain chs3, active compounds read low 0.978 | locus YBR171W, strain sec66, active compounds read low 0.992 | locus YBR229C, strain ROT2, active compounds read low 0.947 | locus YBR231C, strain swc5, active compounds read low 1.01 | locus YBR279W, strain paf1, active compounds read low 0.974 | locus YCL011C, strain gbp2, active compounds read low 0.954 | locus YCL016C, strain dcc1, active compounds read low 0.956 | locus YCL029C, strain bik1, active compounds read low 0.977 | locus YCL069W, strain vba3, active compounds read low 0.983 | locus YCR088W, strain abp1, active compounds read low 0.996 | locus YDL005C, strain med2, active compounds read low 0.983 | locus YDL035C, strain GPR1, active compounds read low 0.96 | locus YDL040C, strain nat1, active compounds read low 0.986 | locus YDL074C, strain BRE1, active compounds read low 0.999 | locus YDL101C, strain DUN1, active compounds read low 0.988 | locus YDL134C, strain PPH21, active compounds read low 0.981 | locus YDL185W, strain tfp1, active compounds read low 0.986 | locus YDL192W, strain arf1, active compounds read low 0.976 | locus YDR001C, strain nth1, active compounds read low 0.976 | locus YDR069C, strain doa4, active compounds read low 0.975 | locus YDR101C, strain arx1, active compounds read low 0.986 | locus YDR137W, strain rgp1, active compounds read low 0.989 | locus YDR150W, strain NUM1, active compounds read low 0.972 | locus YDR159W, strain sac3, active compounds read low 1.02 | locus YDR162C, strain NBP2, active compounds read low 0.969 | locus YDR195W, strain ref2 1.02 | locus YDR297W, strain sur2, active compounds read low 0.977 | locus YDR318W, strain mcm21, active compounds read low 0.986 | locus YDR334W, strain swr1, active compounds read low 0.972 | locus YDR335W, strain msn5, active compounds read low 0.988 | locus YDR388W, active compounds read low 0.988 | locus YDR392W, strain spt3, active compounds read low 0.905 | locus YDR502C, strain sam2, active compounds read low 0.965 | locus YEL003W, strain gim4, active compounds read low 0.994 | locus YEL037C, strain rad23, active compounds read low 0.997 | locus YEL061C, strain CIN8 (second series), active compounds read low 0.992 | locus YEL061C, strain CIN8, active compounds read low 0.983 | locus YER015W, strain faa2, active compounds read low 0.993 | locus YER016W, strain bim1, active compounds read low 0.963 | locus YER110C, active compounds read low 0.976 | locus YER111C, strain swi4, active compounds read low 1.01 | locus YER155C, strain BEM2 (second series), active compounds read low 0.999 | locus YER155C, strain BEM2, active compounds read low 1.01 | locus YER167W, strain BCK2, active compounds read low 0.964 | locus YFR010W, strain ubp6, active compounds read low 0.998 | locus YGL078C, strain dbp3, active compounds read low 0.985 | locus YGL086W, strain mad1, active compounds read low 0.984 | locus YGL167C, strain pmr1, active compounds read low 0.99 | locus YGL173C, strain kem1, active compounds read low 0.987 | locus YGL227W, strain vid30, active compounds read low 0.985 | locus YGL240W, strain doc1, active compounds read low 0.98 | locus YGL248W, strain PDE1, active compounds read low 0.982 | locus YGL253W, strain hxk2, active compounds read low 0.948 | locus YGR078C, strain PAC10, active compounds read low 1.01 | locus YGR135W, strain pre9, active compounds read low 0.985 | locus YGR229C, strain SMI1, active compounds read low 0.998 | locus YGR252W, strain gcn5, active compounds read low 1 | locus YHR013C, strain ard1, active compounds read low 0.948 | locus YHR027C, strain rpn1, active compounds read low 0.982 | locus YHR030C, strain SLT2, active compounds read low 0.987 and 0.975 | locus YHR079C, strain IRE1 (second series), active compounds read low 0.994 | locus YHR079C, strain IRE1, active compounds read low 0.978 | locus YHR094C, strain hxt1, active compounds read low 0.987 | locus YHR129C, strain ARP1, active compounds read low 0.996 | locus YHR142W, strain chs7, active compounds read low 0.955 | locus YHR200W, strain rpn10, active compounds read low 0.989 | locus YIL066C, strain RNR3, active compounds read low 0.979 | locus YIL073C, strain SPO22, active compounds read low 0.945 | locus YIL125W, strain kgd1, active compounds read low 0.983 | locus YIR030C, strain dcg1, active compounds read low 0.979 | locus YJL092W, strain hpr5, active compounds read low 0.974 | locus YJL095W, strain BCK1 (second series), active compounds read low 0.978 | locus YJL095W, strain BCK1, active compounds read low 1 and 0.973 | locus YJL115W, strain asf1, active compounds read low 0.964 | locus YJL129C, strain trk1, active compounds read low 0.954 | locus YJL134W, strain LCB3, active compounds read low 0.984 | locus YJL154C, strain vps35, active compounds read low 0.982 | locus YJL164C, strain tpk1, active compounds read low 0.995 | locus YJL166W, strain qcr8, active compounds read low 0.992 | locus YJL168C, strain set2, active compounds read low 0.992 | locus YJL187C, strain SWE1 (second series), active compounds read low 0.991 | locus YJL187C, strain SWE1, active compounds read low 0.984 | locus YJR043C, strain POL32, active compounds read low 1.01 | locus YJR066W, strain TOR1, active compounds read low 0.927

Reference: PubChem BioAssay AID1159580 (chemical genetic matrix, 2015)
